From PubChem BioAssay (NCI) come the findings set out here.

Some test systems named below: SR leukemia; RPMI-8226 leukemia; OVCAR-8 ovarian; OVCAR-5 ovarian; OVCAR-4 ovarian; SK-OV-3 ovarian; IGROV1 ovarian; OVCAR-3 ovarian; HS 578T breast; NCI/ADR-RES ovarian.
Assay in all cases: NCI-60 one-dose screen, 48 h (100 = growth as untreated, 0 = no growth, -100 = all killed)
Common to all, as to details: 10 µM unless noted

This is part of a sample that, as a whole, favours compounds with a hit. Of some 83,000 tested, about 20% had one in any assay.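 Note: values are percent growth. 100 is the growth of untreated cells, values between 100 and 0 indicate rising inhibition; between -100 and 0 indicates cell death.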 A number with no mark means an inactive call. Active and inactive are the calls of the source. The calls were made as follows: active = growth percent below 10; inactive = the rest.

As for `O=C(Nc1ccccc1[N+](=O)[O-])c1ccc(Cl)c(Cl)c1`, the growth was 92.3% in the assay with SR leukemia; 90.1% with RPMI-8226 leukemia; 95.5% in the assay on OVCAR-8 ovarian; 111% with OVCAR-5 ovarian; 81.4% with OVCAR-4 ovarian; 94.9% with SK-OV-3 ovarian. Further, the growth in the assay on IGROV1 ovarian is 87.2%; in the assay on OVCAR-3 ovarian, 97%; in the assay on HS 578T breast, 87.8%; with NCI/ADR-RES ovarian it was 87.2%.

Regarding `N#Cc1c(-c2ccccc2)nc(SCc2nnc(-c3ccc(Cl)cc3)o2)[nH]c1=O`, the growth in the assay on SR leukemia was 105%; in the assay with RPMI-8226 leukemia, 95.6%; with OVCAR-8 ovarian it was 93.6%; in the assay on OVCAR-5 ovarian, 114%; in the assay with OVCAR-4 ovarian, 106%; in the assay with SK-OV-3 ovarian it was 55.4%. The growth in the assay on IGROV1 ovarian was 103%; in the assay on OVCAR-3 ovarian, 103%; with HS 578T breast, 93.8%; in the assay on NCI/ADR-RES ovarian it was 93.3%.

On to `N#C/C(=C\c1cn(Cc2ccccc2)c2ccccc12)C(=O)Nc1ncc(Cc2ccccc2Cl)s1`, for which the growth in the assay with SR leukemia is 8.65% (active); in the assay with RPMI-8226 leukemia, 67.6%; in the assay on OVCAR-8 ovarian it was 6.09% (active); in the assay on OVCAR-5 ovarian it was -2.57% (active); with OVCAR-4 ovarian, -74.6% (active); in the assay on SK-OV-3 ovarian it was 9.54% (active). Also, the growth with IGROV1 ovarian was 9.54% (active); in the assay with OVCAR-3 ovarian, -19.1% (active); in the assay with HS 578T breast, 21.7%; in the assay with NCI/ADR-RES ovarian, 15%.

For `Cc1nnc(-c2ccc3c(c2)nc(/C=C/c2ccccc2)n3C2CCCCC2)o1`, the growth was 46% with SR leukemia; 44.3% in the assay with RPMI-8226 leukemia; 80.2% in the assay with OVCAR-8 ovarian; 125% in the assay with OVCAR-5 ovarian; 82.3% with OVCAR-4 ovarian; 64.8% in the assay with SK-OV-3 ovarian. The growth with IGROV1 ovarian is 77.1%; in the assay with OVCAR-3 ovarian it was 75.4%; with HS 578T breast it was 90.3%; in the assay on NCI/ADR-RES ovarian it was 85.2%.

For `COc1cnc2c(c1)C(=O)c1c-2n(CCCCl)c(=O)c2ccncc12`, the growth is 17.1% with SR leukemia; 41.9% with RPMI-8226 leukemia; 66.2% in the assay with OVCAR-8 ovarian; 116% with OVCAR-5 ovarian; 66.2% in the assay on OVCAR-4 ovarian; 89.3% in the assay on SK-OV-3 ovarian. The growth in the assay on IGROV1 ovarian was 55.5%; in the assay on OVCAR-3 ovarian it was 2.98% (active); in the assay on HS 578T breast, 84.3%; in the assay with NCI/ADR-RES ovarian it was 59%.

Turning to `CN(CCCNC(=O)CCOCCOCCOCCNC(=O)Cc1ccc2ccc3cccc4ccc1c2c34)CCCNc1cc(-c2ccc3ccccc3c2)nc2ccccc12`, the growth in the assay on SR leukemia is -74.8% (active); in the assay on RPMI-8226 leukemia, -48.9% (active); in the assay with OVCAR-8 ovarian it was -37.4% (active); in the assay on OVCAR-5 ovarian, -86.4% (active); in the assay on OVCAR-4 ovarian, -90.6% (active); in the assay with SK-OV-3 ovarian it was -96.8% (active). Besides, the growth was -43.8% (active) in the assay on IGROV1 ovarian, -92% (active) in the assay with OVCAR-3 ovarian, -58.9% (active) with HS 578T breast and 8.51% (active) in the assay on NCI/ADR-RES ovarian.

In the case of `Cc1nn(-c2ccccc2)c(N)c1N=C1NC(=O)/C(=C/c2ccc(Br)cc2)S1`, the growth is 36.8% with SR leukemia; 42.3% in the assay on RPMI-8226 leukemia; 98.8% with OVCAR-8 ovarian; 72.7% in the assay with OVCAR-5 ovarian; 95.6% in the assay on OVCAR-4 ovarian; 84.8% with SK-OV-3 ovarian. For the same compound, the growth in the assay on IGROV1 ovarian was 99.6%; with OVCAR-3 ovarian, 72%; in the assay on HS 578T breast it was 93.6%; in the assay on NCI/ADR-RES ovarian, 77.7%.

With `O=C(Cc1cccc(OC(F)(F)F)c1)Nc1ccc(CCCCc2nnc(NC(=O)Cc3ccccn3)s2)nn1`, the growth in the assay on SR leukemia was 41.3%; with RPMI-8226 leukemia it was 6.13% (active); with OVCAR-8 ovarian, 65%; in the assay on OVCAR-5 ovarian, 86.7%; in the assay on OVCAR-4 ovarian, 76.3%; in the assay with SK-OV-3 ovarian, 75.1%. For the same compound, the growth with IGROV1 ovarian is 78.9%; with OVCAR-3 ovarian, 87.3%; with HS 578T breast, 79.3%; with NCI/ADR-RES ovarian, 85.6%.

With `CCOC(=O)c1nn(CC(O)c2ccccc2)c(NC(=O)Nc2cccc(F)c2)c1C` (stereo not drawn), the growth in the assay on SR leukemia is 95.3%; in the assay on RPMI-8226 leukemia, 96.6%; with OVCAR-8 ovarian, 91.4%; in the assay with OVCAR-5 ovarian, 107%; in the assay with OVCAR-4 ovarian, 94.8%; with SK-OV-3 ovarian, 107%. Besides, the growth in the assay with IGROV1 ovarian is 109%; in the assay with OVCAR-3 ovarian, 102%; in the assay on HS 578T breast, 94.5%; in the assay on NCI/ADR-RES ovarian, 106%.

With `Cc1[nH]c(C2CC(c3ccc(C(F)(F)F)c(F)c3)=NN2c2ccccc2)c(C)c1C(=O)NCC(F)(F)F` (stereo not drawn), the growth was 81.6% in the assay on SR leukemia; 70.7% in the assay with RPMI-8226 leukemia; 87.8% in the assay on OVCAR-8 ovarian; 94.8% with OVCAR-5 ovarian; 92.5% with OVCAR-4 ovarian; 85.6% in the assay on SK-OV-3 ovarian. In addition, the growth is 67.3% in the assay on IGROV1 ovarian, 98.2% with OVCAR-3 ovarian, 87% in the assay with HS 578T breast and 89.7% in the assay on NCI/ADR-RES ovarian.

Regarding `C=C1C(=O)O[C@H]2[C@H]1CC/C(COC(=O)NCc1ccc(Cn3c(=O)sn(-c4ccc(C#N)cc4)c3=O)cc1)=C\CC[C@@]1(C)O[C@@H]21`, the growth in the assay on SR leukemia was 55%; with RPMI-8226 leukemia it was 6.41% (active); in the assay on OVCAR-8 ovarian it was 74.1%; in the assay on OVCAR-5 ovarian, 86%; in the assay on OVCAR-4 ovarian it was 46.5%; with SK-OV-3 ovarian, 93.1%. Also, the growth with IGROV1 ovarian was 57.8%; in the assay on OVCAR-3 ovarian, -39.5% (active); in the assay on HS 578T breast, 99.4%; with NCI/ADR-RES ovarian, 103%.

As to `COc1ccc(/C=C/c2c(C(=O)/C=C/c3ccccc3)c(C)nc3ccccc23)cc1`, the growth in the assay on SR leukemia was 10.7%; in the assay with RPMI-8226 leukemia it was 0.598% (active); in the assay on OVCAR-8 ovarian, 0.97% (active); in the assay with OVCAR-5 ovarian it was -29.3% (active); in the assay with OVCAR-4 ovarian, 37.2%; in the assay with SK-OV-3 ovarian it was 63.6%. Besides, the growth in the assay with IGROV1 ovarian is 6.06% (active); in the assay with OVCAR-3 ovarian, -22.4% (active); in the assay with HS 578T breast it was 38.2%; with NCI/ADR-RES ovarian, 3.63% (active).

Turning to `CCOC(=O)c1ccccc1-c1c2ccc(=[N+](C)C)cc-2oc2cc(N(C)C)ccc12`, the growth in the assay on SR leukemia was 21.9%; in the assay on RPMI-8226 leukemia it was 13.8%; in the assay with OVCAR-8 ovarian it was 2.69% (active); with OVCAR-5 ovarian, 4.53% (active); with OVCAR-4 ovarian, 17.9%; in the assay with SK-OV-3 ovarian it was -2.61% (active). In addition, the growth in the assay on IGROV1 ovarian is 18.4%; with OVCAR-3 ovarian, 11.1%; in the assay with HS 578T breast, 26.1%; with NCI/ADR-RES ovarian, 102%.

Turning to `Cc1ccc(C(=O)Nc2cccc(C#Cc3cccc4[nH]nc(N)c34)c2)cc1C(F)(F)F`, the growth was 69.3% in the assay with SR leukemia; 66.9% in the assay with RPMI-8226 leukemia; 72.1% with OVCAR-8 ovarian; 59.9% in the assay with OVCAR-5 ovarian; 66.6% with OVCAR-4 ovarian; 84.3% in the assay with SK-OV-3 ovarian. The growth was 17.9% with IGROV1 ovarian, 82.7% in the assay on OVCAR-3 ovarian, 47.4% with HS 578T breast and 74.1% in the assay on NCI/ADR-RES ovarian.

For the compound `CC(=C(c1ccc(OCCN2CCCCC2)cc1)c1ccc(OCCN2CCCCC2)cc1)c1ccc(Cl)cc1`, the growth is -60.3% (active) with SR leukemia; -61.7% (active) with RPMI-8226 leukemia; -77.4% (active) in the assay with OVCAR-8 ovarian; -92.5% (active) in the assay on OVCAR-5 ovarian; -88.8% (active) with OVCAR-4 ovarian; -83% (active) in the assay on IGROV1 ovarian. The figures for the growth with OVCAR-3 ovarian, in the assay with HS 578T breast and with NCI/ADR-RES ovarian were -91.4% (active), -72.4% (active) and -90.8% (active), respectively.

For the compound `COC(=O)C(Cc1ccccc1)NC(=O)c1ccc(NC(=O)c2[nH]c(C)c(Cl)c2Cl)c(OC(C)C)c1` (stereo not drawn), the growth was 17.4% in the assay on SR leukemia; 57.9% in the assay on RPMI-8226 leukemia; -29.8% (active) in the assay with OVCAR-8 ovarian; 93.2% in the assay on OVCAR-5 ovarian; 39.7% with OVCAR-4 ovarian; 83.1% in the assay with IGROV1 ovarian. In addition, the growth in the assay on OVCAR-3 ovarian was 12.9%; with HS 578T breast, 62.1%; in the assay on NCI/ADR-RES ovarian it was 31.4%.
